From PubChem
Shown are actives, neighbours in structure and some others; about 2.4% of the full set was active somewhere.
POLK inh – DNA polymerase kappa (human) inhibition | Potency, µM (series often up to 107 µM), hits mostly inhibitors | Q9UBT6 | 400,000 compounds, 0.53% hits | AID 588579 | purified Pol kappa, fluorescent DNA synthesis assay, 10 min
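50 nM final substrate added after 15 min RT preincubation of 10 nM Pol kappa with compound; fluorescence read at 0 and 10 min.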
POLB inh – blocks human DNA polymerase beta activity. Pol beta primer extension/strand displacement, fluorescence kinetic. P06746. Potency, µM (top dose mostly 114 µM), hits mostly inhibitors. 340,000 compounds, 1.3% hits
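Curves were derived by four-parameter Hill fits of normalized qHTS data. The kinetic fluorescent primer-extension read was taken at 0 and 10 min after 50 nM substrate, following a 15 min room-temperature preincubation of 10 nM enzyme with compounds.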
FEN1 inh – human FEN1 inhibition; Potency, µM (series often up to 114 µM), usual class: inhibitors; 390,000 compounds, 0.35% hits; P39748; AID 588795; Recombinant FEN1 flap cleavage, fluorescence, 15 min; note: nearly all actives have a fitted effect of over 65% in size
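Quantitative HTS format: each compound was titrated, incubated with 10 nM nuclease for 15 min at room temperature, then challenged with flap substrate at 50 nM final. Signal change over 15 min gave concentration–effect curves.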
POLH inh – blocks human DNA polymerase eta activity; Q9Y253; recombinant Pol eta, fluorescent DNA replication assay; Potency, µM (doses to about 114 µM), hits mostly inhibitors; 390,000 compounds, 1.2% hits
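Fluorescent replication assay: 50 nM final substrate added after a 15 min room-temperature compound preincubation with 10 nM enzyme. Signal taken at 0 min and again at 10 min.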
WRN inhibitor – inhibitors of human WRN helicase; WRN helicase unwinding, fluorescent forked duplex, kinetic; Potency, µM (highest dose often 114 µM), most hits filed as inhibitors; Q14191; AID 651768; 360,000 compounds, 0.46% hits; note: nearly all actives have a fitted effect of over 55% in size
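Kinetic fluorescence helicase assay: unwinding of a quenched forked DNA duplex (100 nM final) with 2 mM ATP final raises red fluorescence (525/598 nm). Compounds sat 15 min at room temperature with 20 nM WRN beforehand.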
Pol iota inh – blocks human DNA polymerase iota activity. AID 588590. 390,000 compounds, 1% hits. Pol iota fluorescent replication assay, 10 min. Potency, µM (series often up to 115 µM), most hits filed as inhibitors
Target sequence (Q9UNA4 whole entry, looked up): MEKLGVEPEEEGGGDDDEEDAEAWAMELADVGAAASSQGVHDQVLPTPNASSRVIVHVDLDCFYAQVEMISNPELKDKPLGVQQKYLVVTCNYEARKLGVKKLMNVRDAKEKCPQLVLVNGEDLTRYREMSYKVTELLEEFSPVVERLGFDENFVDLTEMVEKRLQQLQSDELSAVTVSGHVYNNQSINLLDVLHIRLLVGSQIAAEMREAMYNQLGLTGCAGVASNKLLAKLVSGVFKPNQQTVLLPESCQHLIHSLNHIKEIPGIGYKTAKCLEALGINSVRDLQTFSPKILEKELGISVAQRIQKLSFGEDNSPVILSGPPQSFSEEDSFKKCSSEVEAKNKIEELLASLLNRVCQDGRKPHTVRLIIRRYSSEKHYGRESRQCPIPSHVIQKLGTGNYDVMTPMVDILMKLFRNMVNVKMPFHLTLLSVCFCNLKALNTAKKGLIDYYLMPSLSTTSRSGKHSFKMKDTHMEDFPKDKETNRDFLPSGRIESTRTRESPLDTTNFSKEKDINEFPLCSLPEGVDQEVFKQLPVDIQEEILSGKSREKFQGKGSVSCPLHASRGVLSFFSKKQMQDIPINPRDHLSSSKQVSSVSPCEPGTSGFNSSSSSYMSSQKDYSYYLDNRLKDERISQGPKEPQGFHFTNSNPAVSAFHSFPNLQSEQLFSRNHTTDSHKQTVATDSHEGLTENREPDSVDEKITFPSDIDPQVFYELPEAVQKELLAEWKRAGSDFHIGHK
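Fluorescent replication assay read twice, at 0 min and 10 min after adding 50 nM (final) substrate. Enzyme (10 nM) and compounds were first incubated 15 min at room temperature; enzyme-free buffer wells were negative controls.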
Large screens that a line does not name were inactive; ! = a repeat was not active. Calls come from the whole dose curve; as a rule, active = well fitted curve in the direction sought with a large enough effect; inconclusive = small, poorly fitted or top-dose-only effect, or another doubt; inactive = no such curve, though single readings can be large; an effect the other way counts as inactive or inconclusive.

CCNC(=S)N1CCN(CCNC2=CC(=O)CC(C)(C)C2)CC1	none
CCCCCCCCCCCCN1[C@@H](CC(=O)O)c2cc(C(F)(F)F)ccc2S1(=O)=O	POLK inh inconclusive, POLH inh 44.7µM, Pol iota inh inconclusive (no result: POLB inh)
CS(=O)(=O)c1ccc(C(=O)OCC(=O)NCc2cccs2)cc1[N+](=O)[O-]	POLH inh 45µM, Pol iota inh inconclusive (no result: POLB inh)
C=CCn1c(SCC(=O)N2CCCC2)nc2scc(-c3cccs3)c2c1=O	POLH inh inconclusive
CC(NS(=O)(=O)c1ccccc1)C(=O)NC1CCCC1 (centres undefined)	POLB inh inconclusive, POLH inh 79µM
COc1ccc2[nH]c(=O)c(CN(Cc3ccco3)C(c3nnnn3Cc3ccccc3)C(C)C)cc2c1 (centres undefined)	Pol iota inh inconclusive
C#CCOc1ccc(-c2nnc(Nc3cccc(C)c3)c3ccccc23)cc1	POLK inh 89µM, FEN1 inh inconclusive, Pol iota inh inconclusive (no result: WRN inhibitor)
O=C1C=CC(=O)N1Cc1ccncc1	POLH inh inconclusive (no result: POLB inh)
COc1cc2c(cc1OC)C1O[C@](c3ccsc3)(C2)Oc2cc(C)n(Cc3ccccc3)c(=O)c21	none (no result: POLK inh, FEN1 inh, POLH inh, WRN inhibitor, Pol iota inh)
O=C(N/N=C/C=C\c1ccccc1[N+](=O)[O-])c1cccs1	none
COc1ccc(OC(C)C(=O)Nc2cccc(OC)c2)cc1 (centres undefined)	none
N/C(=C\C(=O)c1cc(Cl)ccc1O)C(Cl)(Cl)Cl	POLH inh 50µM, Pol iota inh inconclusive
CC(=O)O[C@H]1C2OC(=O)C(C)=C2[C@@H]2OC(=O)[C@]3(CCC4OC41C)OC23 (some centres undefined)	none
Cc1ccc(C)c(NC(=O)NNC(=O)c2cc3ccccc3cc2O)c1	POLK inh inconclusive, POLB inh 35µM, POLH inh inconclusive, Pol iota inh 35µM
O=c1oc2c(O)c(O)cc3c(=O)oc4c(O)c(O)cc1c4c23	POLK inh 0.79µM!, POLB inh 0.16µM, FEN1 inh 1.6µM, POLH inh 0.79µM, Pol iota inh 1.1µM! (no result: WRN inhibitor)
O=C(O)C1CC=CCC1C(=O)Nc1cccc(F)c1 (centres undefined)	POLB inh 28µM
COc1ccccc1N1CSC2=C(C#N)C(c3ccc(SC)cc3)CC(=O)N2C1 (centres undefined)	POLK inh inconclusive, POLB inh 25µM, FEN1 inh inconclusive, POLH inh 45µM, Pol iota inh inconclusive
O=C(CCCN1C(=O)/C(=C\c2ccccc2)SC1=S)Nc1ccc(C(=O)O)cc1	POLH inh inconclusive, Pol iota inh inconclusive
COc1ccc(-n2cnnc2SCC(=O)c2ccc(S(=O)(=O)N3CCOCC3)cc2)cc1	none
O=C(CCS(=O)(=O)c1ccccc1)Nc1nc2cc3c(cc2s1)OCO3	POLB inh inconclusive, POLH inh inconclusive, Pol iota inh 71µM
Cn1ncc(Cl)c(Oc2ccc(C(C)(C)C)cc2)c1=O	none
Cc1noc(C)c1-c1nccc(N(C)Cc2ccco2)n1	none (no result: POLB inh, FEN1 inh, POLH inh, WRN inhibitor, Pol iota inh)
O=[N+]([O-])c1ccc(NN=Cc2cccc3ccccc23)cc1	none (no result: POLB inh)
CC(=O)NCc1ccc(C(=O)CSc2nnc(-c3ccncc3)n2Cc2ccccc2)o1	POLK inh 79µM, POLB inh 20µM, POLH inh 20µM, WRN inhibitor inconclusive, Pol iota inh 22µM
CCN1CCCC1CNC(=O)C1CCCN(S(=O)(=O)c2cccc3nsnc23)C1 (centres undefined)	none
CN1CCc2nc3sc(C(=O)c4ccc(F)cc4)c(N)c3cc2C1	none (no result: WRN inhibitor)
Cc1c(CNC2CCC(C)CC2)c(C(=O)O)c(C)n1Cc1ccccc1F (centres undefined)	none (no result: WRN inhibitor)
C/C(=N\NC(=O)c1ccc(N2CCCC2=O)cc1)c1ccc(O)cc1O	Pol iota inh 45µM
O=C1N/C(=C/c2cccn2-c2ccc(F)cc2)C(=O)N1Cc1ccccc1F	none
CCOc1ccc2nc(NC(=O)COc3ccc(N(C)S(=O)(=O)c4ccc(C)cc4)cc3)sc2c1	none
CCOC(=O)Cc1cc(=O)n(-c2nc3ccccc3s2)[nH]1	POLK inh 79µM, POLB inh 45µM, POLH inh inconclusive, Pol iota inh 89µM
O=C1Nc2ccccc2C1=O	none (no result: POLB inh)
CCCCOC(=O)CSc1nnc(-c2ccccc2)o1	POLB inh inconclusive (no result: WRN inhibitor)
C=CCn1c(SCC(=O)N2CCOCC2)nc2scc(-c3ccco3)c2c1=O	POLK inh inconclusive, POLB inh 28µM, FEN1 inh inconclusive, POLH inh 32µM, WRN inhibitor 56µM, Pol iota inh 16µM
CC(C(=O)N(C)C1CCS(=O)(=O)C1)N1C(=O)/C(=C/c2cccs2)SC1=S (centres undefined)	none
CCC(C)n1c(SCC(=O)Nc2ccccc2C(=O)OC)nc2ccsc2c1=O (centres undefined)	none (no result: WRN inhibitor)
O=C(COC(=O)Cc1ccc(-c2ccccc2)cc1)NCc1ccc(F)cc1	none
CCCC(=O)Nc1ccccc1NC(=O)CN(C)S(=O)(=O)c1ccccc1	none
CC(=O)c1cccc(NC(=O)COc2cc3oc(=O)c(CC(C)O)c(C)c3cc2Cl)c1 (centres undefined)	POLB inh inconclusive, POLH inh inconclusive, Pol iota inh 56µM
CCOc1ccc2nc3cc(NCc4ccc(OC)cc4)ccc3c(N)c2c1	POLB inh 28.2µM, FEN1 inh 22.4µM, POLH inh 79.4µM, WRN inhibitor 35.5µM
CSc1ccc(/C=C/C(=O)NC(=O)c2ccccc2O)cc1	POLB inh 35µM, Pol iota inh inconclusive
Cc1ccc2c(c1C)-c1c(ccc(C)c1C)C(=O)C2=O	FEN1 inh inconclusive, POLH inh 22µM, Pol iota inh 25µM (no result: POLB inh)
CC1C2(C)OC(=N)C(C#N)(C(C)O2)C1(C#N)C#N (centres undefined)	WRN inhibitor 79µM, Pol iota inh inconclusive
COc1ccc([N+](=O)[O-])cc1NC(=O)CCS(=O)(=O)c1ccc(Br)cc1	POLK inh inconclusive, POLB inh 16µM, POLH inh 50µM
Cc1oc(C)c2c(=O)ccc3c(c12)OC(N)=C(C#N)C3c1ccccc1 (centres undefined)	POLB inh inconclusive, POLH inh inconclusive, WRN inhibitor inconclusive, Pol iota inh inconclusive
O=C(N/N=C/C=C/c1ccco1)c1ccncc1	POLK inh 79µM, Pol iota inh 16µM
COc1cc(/C=N/NC(=O)c2cncc(Br)c2)cc([N+](=O)[O-])c1O	none
CC(=O)c1cccc(Nc2ccc3cc(S(=O)(=O)N4CCCC4)ccc3n2)c1	none (no result: WRN inhibitor)
CCCS(=O)(=O)c1c(S(=O)(=O)CCC)c2cc(C(C)(C)C)ccn2c1C(=O)c1ccccc1	POLH inh 89µM (no result: WRN inhibitor)
CC1C=CC=CC=CC=CC=CC=CC=CC(OC2OC(C)C(O)C(N)C2O)CC2OC(O)(CC(O)CC(O)C(O)CCC(O)CC(O)CC(=O)OC(C)C(C)C1O)CC(O)C2C(=O)O (centres undefined)	POLK inh 18µM, POLH inh 0.89µM, WRN inhibitor 18µM, Pol iota inh 1.3µM (no result: POLB inh)
CCOc1cc(/C=C2/SC(=S)N(Cc3ccccc3)C2=O)ccc1O	POLB inh inconclusive, POLH inh inconclusive, WRN inhibitor 35µM, Pol iota inh inconclusive
COc1cc(OC)c(C(=O)C=Cc2ccc(OC)c(OC)c2)c(OC)c1	none (no result: POLB inh)
O=C(Nc1cc(Cl)ccc1Cl)c1cc(-c2ccco2)on1	none
